Each structure is given as a SMILES string.

This assay has as its target T1, Methionyl-tRNA synthetase, putative (Leishmania donovani (strain BPK282A1)) (UniProt E9BF75).
T1 sequence (whole entry): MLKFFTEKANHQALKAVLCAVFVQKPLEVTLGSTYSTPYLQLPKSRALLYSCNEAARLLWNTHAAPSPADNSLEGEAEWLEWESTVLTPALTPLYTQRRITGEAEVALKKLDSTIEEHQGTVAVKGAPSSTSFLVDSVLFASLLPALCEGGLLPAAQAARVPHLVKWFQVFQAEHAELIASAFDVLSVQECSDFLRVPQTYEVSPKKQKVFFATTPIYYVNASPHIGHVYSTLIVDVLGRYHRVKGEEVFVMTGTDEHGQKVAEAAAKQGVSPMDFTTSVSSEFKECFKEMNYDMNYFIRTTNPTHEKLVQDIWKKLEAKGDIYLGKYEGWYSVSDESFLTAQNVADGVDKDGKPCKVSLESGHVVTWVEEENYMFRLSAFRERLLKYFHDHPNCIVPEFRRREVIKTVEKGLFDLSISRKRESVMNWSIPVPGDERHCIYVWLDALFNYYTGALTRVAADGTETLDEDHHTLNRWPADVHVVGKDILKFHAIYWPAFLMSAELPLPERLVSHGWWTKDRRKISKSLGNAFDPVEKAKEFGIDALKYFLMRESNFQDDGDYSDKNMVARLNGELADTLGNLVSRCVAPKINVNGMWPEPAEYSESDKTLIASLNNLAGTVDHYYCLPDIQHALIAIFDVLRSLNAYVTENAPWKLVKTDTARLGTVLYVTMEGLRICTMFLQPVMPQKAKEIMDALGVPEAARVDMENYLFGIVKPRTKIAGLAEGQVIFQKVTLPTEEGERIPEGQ
Kind of assay: Leishmania donovani Methionine tRNA synthetase (LdMetRS):v7. Dose response assay. Type of assay: functional. Also noted: conc 80 nM, time 150 minutes.

As for `OCCNc1nc(Nc2ccc(F)c(F)c2)nc2ccsc12`, the PXC50 (BOTTOM 1.719198718, HILLSLOPE 0.904710071, MAX_EFFECT 90.94412331, TOP 99.0565164) was 5.18; the PXC50 (BOTTOM 2.94588064, HILLSLOPE 1.041078654, MAX_EFFECT 85.02202643, TOP 89.21565971) is 5.26; the PXC50 (BOTTOM 5.256543605, HILLSLOPE 0.944714137, MAX_EFFECT 88.2231405, TOP 97.0813666) was 5.17.

For the compound `CCCCOC(=O)CNc1nc(Nc2ccc(F)c(F)c2)nc2c1cnn2C`, the PXC50 is under 4 (MAX_EFFECT 18.05225653), under 4 (MAX_EFFECT 18.45493562) and under 4 (MAX_EFFECT 25.28301887).

Consider `N[C@H](COc1cccc(F)c1Oc1ccc(Cl)cc1)Cc1ccccc1`, for which the PXC50 was 4.22 (BOTTOM 1.014480123, HILLSLOPE 1.236846962, MAX_EFFECT 63.97515528, TOP 100.0) and 4.22 (BOTTOM 4.768215501, HILLSLOPE 2.241755438, MAX_EFFECT 75.26652452, TOP 100.0).

Compound `CC(C)Nc1nc(Nc2ccc(F)c(F)c2)nc2c1cnn2C` showed a PXC50 (BOTTOM 6.912856457, HILLSLOPE 1.265127605, MAX_EFFECT 60.96491228, TOP 58.85327881) of 5.32; a PXC50 (BOTTOM 8.026516696, HILLSLOPE 1.466204418, MAX_EFFECT 55.47073791, TOP 58.34935066) of 5.27; a PXC50 (BOTTOM 8.495247693, HILLSLOPE 1.610767227, MAX_EFFECT 62.64150943, TOP 64.37148882) of 5.22.

Consider `COC(=O)CCNc1nc(CN2CCCCC2)nc2sc3c(c12)CCC3`, for which the PXC50 is under 4.31 (MAX_EFFECT 7.808564232) and under 4 (MAX_EFFECT 7.888040712).

As to `CN(CCO)c1nc(-c2ccsc2)nc2sc3c(c12)CCCC3`, the PXC50 is under 4 (MAX_EFFECT 26.13333333) and under 4 (MAX_EFFECT 28.04232804).

On to `Cc1cc(C)n(-c2nc(N(C)C)c3c4c(sc3n2)CCCC4)n1`, for which the PXC50 reads like this: (BOTTOM 3.265302341, HILLSLOPE 1.809282706, MAX_EFFECT 78.125, TOP 100.0) 4.28; (BOTTOM 6.620107204, HILLSLOPE 2.145601955, MAX_EFFECT 79.8245614, TOP 100.0) 4.28.

In the case of `Cc1cc(C)n(C2CN(CC(=O)N(C)Cc3cnn(C)c3)C2)n1`, the PXC50 reads like this: (BOTTOM 1.685263138, HILLSLOPE 1.431243041, MAX_EFFECT 59.07590759, TOP 100.0) 4.06; (MAX_EFFECT 33.33333333) under 4; (MAX_EFFECT 44.80286738) under 4.

For `Cc1cc2c(N3CCC(C(N)=O)CC3)nc(-c3cccnc3)nc2s1`, the PXC50 reads like this: (MAX_EFFECT 10.38251366) under 4; (MAX_EFFECT 13.36898396) under 4.

Regarding `CC(CO)Nc1nc(Nc2ccc(F)c(F)c2)nc2c1cnn2C` (stereo not drawn), the PXC50 was determined as 4.83 (BOTTOM 2.552520772, HILLSLOPE 1.745088914, MAX_EFFECT 107.6446281, TOP 100.0); 5.16 (BOTTOM 8.006700064, HILLSLOPE 1.180035315, MAX_EFFECT 70.20872865, TOP 73.72941327); 4.9 (BOTTOM -2.864211308, HILLSLOPE 1.095022811, MAX_EFFECT 93.83259912, TOP 100.0).

With `Cc1cnn(CCNCc2c(C)nn(-c3ccccc3)c2C)c1`, the PXC50 reads like this: (MAX_EFFECT 6.52173913) under 4; (MAX_EFFECT 6.802721088) under 4; (MAX_EFFECT 12.78458844) under 4.

Regarding `CCc1cccc(Nc2nc(NCCO)c3sccc3n2)c1`, the PXC50 was under 4 (MAX_EFFECT 17.21470019), under 4 (MAX_EFFECT 27.31277533) and under 4 (MAX_EFFECT 37.39669421).

As for `C[C@@H](CO)Nc1ccnc(Nc2cccc(C(F)(F)F)c2)n1`, the PXC50 runs as follows: (BOTTOM 1.593845471, HILLSLOPE 0.816282678, MAX_EFFECT 64.11214953, TOP 100.0) 4.29; (BOTTOM 3.003400849, HILLSLOPE 0.886139555, MAX_EFFECT 64.25619835, TOP 100.0) 4.3; (BOTTOM -0.445089983, HILLSLOPE 0.824021196, MAX_EFFECT 60.35242291, TOP 100.0) 4.26.

For the compound `Cn1ncc2c(NCC(F)F)nc(Nc3ccc(F)c(F)c3)nc21`, the PXC50 worked out at 5.09 (BOTTOM 1.581546444, HILLSLOPE 1.045254628, MAX_EFFECT 85.66037736, TOP 91.59899261); 4.86 (BOTTOM 2.845790401, HILLSLOPE 0.765565912, MAX_EFFECT 91.60305344, TOP 108.0932569); 4.81 (BOTTOM 5.50929664, HILLSLOPE 0.80038345, MAX_EFFECT 90.35087719, TOP 108.0671509).

Regarding `Cc1nccn1CCCn1cncc1-c1ccc2c(c1)CC(C)N2C` (stereo not drawn), the PXC50 was under 4 (MAX_EFFECT 28.57142857) and under 4 (MAX_EFFECT 43.36448598).

`FC1(F)CCN(Cc2ccncc2)CC12CCN(c1cccnc1)C2` (stereo not drawn): the PXC50 (MAX_EFFECT 5.981308411) was under 4 and the PXC50 (MAX_EFFECT -0.453514739) is under 4.

`Cc1cc(Nc2ccc(F)c(F)c2)nc(NCCO)n1` gave a PXC50 (BOTTOM -0.152929864, HILLSLOPE 0.883857243, MAX_EFFECT 83.3655706, TOP 93.53791092) of 5.04; a PXC50 (BOTTOM -2.585097693, HILLSLOPE 0.96868989, MAX_EFFECT 84.50413223, TOP 95.81491094) of 4.9; a PXC50 (BOTTOM -4.028659836, HILLSLOPE 0.891804294, MAX_EFFECT 83.70044053, TOP 100.2402145) of 4.82.

As for `CCc1[nH]c2c(CNc3nc(C)cc(NC)n3)cc(C)cc2c1C`, the PXC50 was 4.25 (BOTTOM 0.67274626, HILLSLOPE 1.539733885, MAX_EFFECT 72.46376812, TOP 100.0); 4.22 (BOTTOM -0.906983609, HILLSLOPE 1.456210781, MAX_EFFECT 70.06802721, TOP 103.3868667); under 4 (MAX_EFFECT 28.19614711).

In the case of `Cn1ncc2c(NCCN3CCOCC3)nc(Nc3ccc(F)c(F)c3)nc21`, the PXC50 amounted to 4.86 (BOTTOM 0.0547, HILLSLOPE 0.927770989, MAX_EFFECT 85.76850095, TOP 98.88350894); 4.91 (BOTTOM -0.988495369, HILLSLOPE 1.035285925, MAX_EFFECT 73.01886792, TOP 82.1779252); 4.76 (BOTTOM -7.338677117, HILLSLOPE 0.775594481, MAX_EFFECT 82.64840183, TOP 100.0).

For `CN(C)CCNc1nc(Nc2ccc(F)c(F)c2)nc2c1cnn2C`, the PXC50 stood at 4.37 (BOTTOM 0.475518208, HILLSLOPE 0.90804468, MAX_EFFECT 68.49315068, TOP 100.0593914); 4.44 (BOTTOM 1.11826122, HILLSLOPE 1.149142478, MAX_EFFECT 65.47169811, TOP 85.8972695); 4.53 (BOTTOM 3.189178936, HILLSLOPE 1.201155954, MAX_EFFECT 69.44971537, TOP 84.11641449).

`O=C1NCC(c2ccc(F)cc2)Cc2[nH]c(CCN3CCCC3)nc21` (stereo not drawn): the PXC50 reads like this: (BOTTOM 0.586623965, HILLSLOPE 0.960788857, MAX_EFFECT 61.0738255, TOP 100.0) 4.15; (BOTTOM 2.860481636, HILLSLOPE 1.198642369, MAX_EFFECT 65.27777778, TOP 100.0) 4.21; (BOTTOM -5.455719139, HILLSLOPE 0.971400426, MAX_EFFECT 59.44540728, TOP 100.0) 4.18.

Take `CNc1nc(Nc2ccc(F)c(F)c2)nc2c1cnn2C`: the PXC50 (BOTTOM 0.870209489, HILLSLOPE 0.808254997, MAX_EFFECT 89.4026975, TOP 100.0) is 5.22; the PXC50 (BOTTOM 6.300791226, HILLSLOPE 0.864616698, MAX_EFFECT 89.69957082, TOP 97.1703974) was 5.16; the PXC50 (BOTTOM -2.296989521, HILLSLOPE 0.747850258, MAX_EFFECT 89.3111639, TOP 97.09484857) came to 5.35.

`OCCNc1nc(Nc2cccc(Cl)c2)nc2ccsc12` had a PXC50 (BOTTOM 1.378134297, HILLSLOPE 1.322835543, MAX_EFFECT 77.47933884, TOP 79.16655544) of 5.15; a PXC50 (BOTTOM 6.064283009, HILLSLOPE 1.027674538, MAX_EFFECT 79.88394584, TOP 88.71842546) of 4.91; a PXC50 (BOTTOM -3.793761971, HILLSLOPE 0.936804969, MAX_EFFECT 83.25991189, TOP 91.73851926) of 5.08.

For the compound `CC(C)c1nc(N2CCC(N3CCCCCC3)CC2)c2cnn(C)c2n1`, the PXC50 runs as follows: (BOTTOM 1.611649307, HILLSLOPE 1.510978702, MAX_EFFECT 74.4966443, TOP 100.0) 4.28; (BOTTOM 2.404981537, HILLSLOPE 1.138566115, MAX_EFFECT 78.47222222, TOP 100.0) 4.48; (BOTTOM 5.527995165, HILLSLOPE 1.337567516, MAX_EFFECT 71.57712305, TOP 100.0) 4.24.

For `COc1ccc(-c2nc3c([nH]2)CCNC3C(=O)O)c2ccc(C)nc12` (stereo not drawn), the PXC50 runs as follows: (BOTTOM 1.718114205, HILLSLOPE 1.017534888, MAX_EFFECT 58.69565217, TOP 100.0) 4.17; (BOTTOM 3.702697872, HILLSLOPE 1.816429842, MAX_EFFECT 76.89768977, TOP 100.0) 4.25; (BOTTOM -10.20592251, HILLSLOPE 0.737543358, MAX_EFFECT 64.87455197, TOP 100.0) 4.33.

(Values after ChEMBL document CHEMBL3988442, “University of Dundee, Small-Polar-MMV Screening Library” (2021).)
